From the supplement of paper PMC8728848
Only a selection was taken, and the strongest signals are over-represented in it overall.

Experiments:
Assay in all cases: glycan array binding signal (z-score within array); higher = stronger binding
Details in all cases: glycan notation: IUPAC condensed, linker removed
[1] = target: Fuc(a1-2)Gal(b1-3)GlcNAc(b1-3)[Gal(b1-4)GlcNAc(b1-6)]Gal(b1-4)Glc
In short: (§1)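 Negative Z-scores can be read as non-binding. The Z-score is calculated within each array and then averaged across arrays of one protein sequence at different concentrations or buffers and across linkers. Arrays, 3228 in all, were curated from the Consortium for Functional Glycomics database and kept only where the protein sequence was available.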

[2] = target: Fuc(a1-2)Gal(b1-3)[Fuc(a1-4)]GlcNAc(b1-3)[Fuc(a1-3)[Gal(b1-4)]GlcNAc(b1-6)]Gal(b1-4)Glc
In short: as §1

[3] = target: Fuc(a1-2)Gal(b1-4)GlcNAc(b1-2)Man(a1-3)[Fuc(a1-2)Gal(b1-4)GlcNAc(b1-2)Man(a1-6)]Man(b1-4)GlcNAc(b1-4)GlcNAc
In short: as §1

[4] = target: Fuc(a1-2)Gal(b1-4)GlcNAc(b1-2)[Fuc(a1-2)Gal(b1-4)GlcNAc(b1-4)]Man(a1-3)[Fuc(a1-2)Gal(b1-4)GlcNAc(b1-2)Man(a1-6)]Man(b1-4)GlcNAc(b1-4)GlcNAc
In short: as §1

[5] = target: Fuc(a1-2)[Gal(a1-3)]Gal(b1-3)GlcNAc(b1-2)Man(a1-3)[Fuc(a1-2)[Gal(a1-3)]Gal(b1-3)GlcNAc(b1-2)Man(a1-6)]Man(b1-4)GlcNAc(b1-4)GlcNAc
In short: as §1

[6] = target: Fuc(a1-2)[Gal(a1-3)]Gal(b1-3)GlcNAc(b1-2)Man(a1-3)[Fuc(a1-2)[Gal(a1-3)]Gal(b1-3)GlcNAc(b1-2)Man(a1-6)]Man(b1-4)GlcNAc(b1-4)[Fuc(a1-6)]GlcNAc
In short: as §1

[7] = target: Fuc(a1-2)[Gal(a1-3)]Gal(b1-4)GlcNAc
In short: as §1

[8] = target: Fuc(a1-2)[Gal(a1-4)]Gal(b1-4)GlcNAc
In short: as §1

[9] = target: Fuc(a1-2)[GalNAc(a1-3)]Gal(b1-3)GlcNAc
In short: as §1

[10] = target: Fuc(a1-2)[GalNAc(a1-3)]Gal(b1-3)GlcNAc(b1-3)GalNAc
In short: as §1

[11] = target: Fuc(a1-2)[GalNAc(a1-3)]Gal(b1-4)GlcNAc(b1-3)Gal(b1-4)GlcNAc
In short: as §1

[12] = target: Fuc(a1-3)[Gal(b1-4)]GlcNAc(b1-2)Man(a1-3)[Fuc(a1-3)[Gal(b1-4)]GlcNAc(b1-2)Man(a1-6)]Man(b1-4)GlcNAc(b1-4)GlcNAc
In short: as §1

[13] = target: Fuc(a1-3)[Gal(b1-4)]GlcNAc(b1-2)Man(a1-3)[Fuc(a1-3)[Gal(b1-4)]GlcNAc(b1-2)Man(a1-6)]Man(b1-4)GlcNAc(b1-4)[Fuc(a1-6)]GlcNAc
In short: as §1

[14] = target: Gal(a1-3)Gal(b1-4)[Fuc(a1-3)]GlcNAc
In short: as §1

[15] = target: Gal(a1-4)Gal(b1-3)GlcNAc(b1-2)Man(a1-3)[Gal(a1-4)Gal(b1-3)GlcNAc(b1-2)Man(a1-6)]Man(b1-4)GlcNAc(b1-4)GlcNAc
In short: as §1

[16] = target: Gal(a1-4)Gal(b1-4)GlcNAc(b1-3)Gal(b1-4)Glc
In short: as §1

Gal(b1-2)Gal = target: Gal(b1-2)Gal
In short: as §1

[17] = target: Gal(b1-4)GlcNAc(b1-2)Man(a1-3)[Gal(b1-4)GlcNAc(b1-2)][GlcNAc(b1-4)]Man(b1-4)GlcNAc(b1-4)GlcNAc
In short: as §1

[18] = target: Gal(b1-4)GlcNAc(b1-3)Gal(b1-4)Glc
In short: as §1

[19] = target: Gal(b1-4)GlcNAc(b1-3)Gal(b1-4)[Fuc(a1-3)]GlcNAc(b1-3)Gal(b1-4)[Fuc(a1-3)]GlcNAc
In short: as §1

Gal3S(b1-4)Glc = target: Gal3S(b1-4)Glc
In short: as §1

[20] = target: GalNAc(a1-3)GalNAc(b1-3)Gal(a1-4)Gal(b1-4)Glc
In short: as §1

[21] = target: GalNAc(b1-3)Gal(a1-6)Gal(b1-4)Glc
In short: as §1

GalNAc(b1-6)GalNAc = target: GalNAc(b1-6)GalNAc
In short: as §1

[22] = target: Glc(a1-4)Glc(a1-4)Glc(a1-4)Glc
In short: as §1

[23] = target: GlcNAc(a1-4)Gal(b1-4)GlcNAc(b1-3)Gal(b1-4)GlcNAc
In short: as §1

GlcNAc(b1-4)GlcNAc = target: GlcNAc(b1-4)GlcNAc
In short: as §1

[24] = target: GlcNAc(b1-4)GlcNAc(b1-4)GlcNAc(b1-4)GlcNAc(b1-4)GlcNAc
In short: as §1

Kdn(a2-3)Gal(b1-4)GlcNAc = target: Kdn(a2-3)Gal(b1-4)GlcNAc
In short: as §1

[25] = target: Kdn(a2-3)Gal(b1-4)[Fuc(a1-3)]GlcNAc
In short: as §1

[26] = target: Man(a1-2)Man(a1-3)[Man(a1-2)Man(a1-6)]Man
In short: as §1

[27] = target: Man(a1-2)Man(a1-6)[Man(a1-3)]Man(a1-6)[Man(a1-2)Man(a1-2)Man(a1-3)]Man
In short: as §1

Man(a1-3)[Man(a1-6)]Man = target: Man(a1-3)[Man(a1-6)]Man
In short: as §1

[28] = target: Man(a1-3)[Man(a1-6)]Man(a1-6)[Man(a1-3)]Man
In short: as §1

Neu5Ac(a2-3)Gal = target: Neu5Ac(a2-3)Gal
In short: as §1

[29] = target: Neu5Ac(a2-3)Gal6S(b1-4)GlcNAc
In short: as §1

[30] = target: Neu5Ac(a2-6)GlcNAc(b1-4)GlcNAc
In short: as §1

[31] = target: Neu5Ac(a2-8)Neu5Ac(a2-8)Neu5Ac
In short: as §1

[32] = target: Neu5Ac(a2-8)Neu5Ac(a2-8)Neu5Ac(a2-3)Gal(b1-4)Glc
In short: as §1

[33] = target: Neu5Ac9Ac(a2-3)Gal(b1-3)GlcNAc
In short: as §1

[34] = target: Neu5Gc(b2-6)Gal(b1-4)GlcNAc
In short: as §1

B1: PGP3 (Chlamydia trachomatis), P0CE18 (protein)
chain: MGNSGFYLYNTQNCVFADNIKVGQMTEPLKDQQIILGTTSTPVAAKMTASDGISLTVSNNPSTNASITIGLDAEKAYQLILEKLGDQILGGIADTIVDSTVQDILDKITTDPSLGLLKAFNNFPITNKIQCNGLFTPRNIETLLGGTEIGKFTVTPKSSGSMFLVSADIIASRMEGGVVLALVREGDSKPYAISYGYSSGVPNLCSLRTRIINTGLTPTTYSLRVGGLESGVVWVNALSNGNDILGITNTSNVSFLEVIPQTNA
With B1 the “glycan array binding signal (z-score)” value [1] was 0.289, the “glycan array binding signal (z-score)” value [2] was -0.443 and the “glycan array binding signal (z-score)” value [3] was -0.053. The “glycan array binding signal (z-score)” value [4] was 2.62, the “glycan array binding signal (z-score)” value [5] was 5.67 and the “glycan array binding signal (z-score)” value [6] was 0.251. For the same binder, the “glycan array binding signal (z-score)” value [7] was -1.17, the “glycan array binding signal (z-score)” value [8] was -0.649 and the “glycan array binding signal (z-score)” value [9] was 0.499. The “glycan array binding signal (z-score)” value [10] was 2.46, the “glycan array binding signal (z-score)” value [11] was 0.028 and the “glycan array binding signal (z-score)” value [12] was 2.78. For the same binder, the “glycan array binding signal (z-score)” value [13] was -0.169, the “glycan array binding signal (z-score)” value [14] was -0.404 and the “glycan array binding signal (z-score)” value [15] was 3.06. The “glycan array binding signal (z-score)” value [16] was -0.099, the “glycan array binding signal (z-score)” value (Gal(b1-2)Gal) was 0.34 and the “glycan array binding signal (z-score)” value [17] was 1.19. For the same binder, the “glycan array binding signal (z-score)” value [18] was -0.67, the “glycan array binding signal (z-score)” value [19] was 0.322 and the “glycan array binding signal (z-score)” value (Gal3S(b1-4)Glc) was -0.636. The “glycan array binding signal (z-score)” value [20] was 1.04, the “glycan array binding signal (z-score)” value [21] was 2.89 and the “glycan array binding signal (z-score)” value (GalNAc(b1-6)GalNAc) was 0.114. The “glycan array binding signal (z-score)” value [22] was 0.478, the “glycan array binding signal (z-score)” value [23] was 1.53 and the “glycan array binding signal (z-score)” value (GlcNAc(b1-4)GlcNAc) was 0.682. The “glycan array binding signal (z-score)” value [24] was 1.18, the “glycan array binding signal (z-score)” value (Kdn(a2-3)Gal(b1-4)GlcNAc) was 1.53 and the “glycan array binding signal (z-score)” value [25] was 0.816. The “glycan array binding signal (z-score)” value [26] was 0.09, the “glycan array binding signal (z-score)” value [27] was 0.585 and the “glycan array binding signal (z-score)” value (Man(a1-3)[Man(a1-6)]Man) was -0.232. For the same binder, the “glycan array binding signal (z-score)” value [28] was 0.157, the “glycan array binding signal (z-score)” value (Neu5Ac(a2-3)Gal) was 0.478 and the “glycan array binding signal (z-score)” value [29] was 2.5. The “glycan array binding signal (z-score)” value [30] was -1.37, the “glycan array binding signal (z-score)” value [31] was 1.11 and the “glycan array binding signal (z-score)” value [32] was 2.79. For the same binder, the “glycan array binding signal (z-score)” value [33] was 2.73 and the “glycan array binding signal (z-score)” value [34] was -1.1.
